Measured values from article PMC10726135, “HNF4α isoforms regulate the circadian balance between carbohydrate and lipid metabolism in the liver”.
Over roughly 18,000 sequences, “log2 normalized intensity” has its median near 0.36; the highest 2% begin near 7.3. The list comes from a sample in which the highest values are over-represented; it also holds similar and randomly drawn sequences.

molecular target: T1, HNF4alpha8 (COS-7 nuclear extract) (Homo sapiens, UniProt P41235-5 1-452); assay: protein-binding microarray; COS-7 nuclear extract on double-stranded Agilent 4x180k PBM; binding buffer, salt, pH and temperature not given in the material; high values mean tight binding; conditions: chain copies: 2; label: 3' end of strand 1 on the slide; dsDNA, one strand shown
T1 sequence: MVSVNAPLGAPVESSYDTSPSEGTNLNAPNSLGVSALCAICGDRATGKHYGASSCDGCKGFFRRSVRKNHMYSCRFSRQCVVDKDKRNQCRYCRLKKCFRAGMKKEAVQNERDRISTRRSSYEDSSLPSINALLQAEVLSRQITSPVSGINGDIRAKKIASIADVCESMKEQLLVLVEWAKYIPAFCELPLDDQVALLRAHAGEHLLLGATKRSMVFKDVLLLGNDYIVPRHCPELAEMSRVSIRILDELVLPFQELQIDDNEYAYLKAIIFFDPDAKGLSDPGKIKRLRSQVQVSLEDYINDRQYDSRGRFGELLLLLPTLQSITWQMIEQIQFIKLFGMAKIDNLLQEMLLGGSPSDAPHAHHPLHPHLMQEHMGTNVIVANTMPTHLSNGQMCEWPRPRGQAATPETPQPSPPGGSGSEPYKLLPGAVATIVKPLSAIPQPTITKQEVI
Summary of the method: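 A custom Agilent SurePrint G3 4x180k array, spotted in quadruplicate with ~44,000 test sequences as ~60-nt oligonucleotides made double-stranded, was incubated with nuclear extracts. The extracts came from COS-7 cells transiently transfected by CaPO4 with a human HNF4α isoform expression vector. Bound HNF4α was imaged on an Agilent G2565CA scanner at 2-µm resolution, and the binding signal was taken as Agilent software's background-corrected, normalized gProcessedSignal.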

Row | Sequence | binding signal [log2 normalized intensity]
1 | TGAATATGTACATGGACTTTGAACCAAGATGCCTAGGGAGATTAGAGTATCGGTCGA | 8.87
2 | GCAAAGTTCAACCCTGAATGTGTGCTGGCCGCCTAGGGAGATTAGAGTATCGGTCGA | 1.12
3 | GTCCAGAGTTTAAATGACCTCTGCCCTTCCGCCTAGGGAGATTAGAGTATCGGTCGA | 7.43
4 | GTGAGTGTGTTGGCAAGAGATCTGCAGGGTGCCTAGGGAGATTAGAGTATCGGTCGA | 1.02
5 | CAAAGGTCATAATTTGATCCAGTGTGCAAAGCCTAGGGAGATTAGAGTATCGGTCGA | 4.08
6 | ATGGGATGACCTTTGAGCAATAGGAAATGGGCCTAGGGAGATTAGAGTATCGGTCGA | 4.79
7 | AATTTGAACCAAGATCTGTGAAAGAAAAGTGCCTAGGGAGATTAGAGTATCGGTCGA | -0.147
8 | CTTCTTTGCTTAAGCATAGCAAAAGTGACCGCCTAGGGAGATTAGAGTATCGGTCGA | 3.13
9 | TGCAGCCCTGCCACTCTTTTTTAGACTTTGGCCTAGGGAGATTAGAGTATCGGTCGA | 4.39
10 | TGAATTCTGCAGCAGATGGCCAGCCTTTGGGCCTAGGGAGATTAGAGTATCGGTCGA | -0.939
11 | CCTTGACCCTTCCTCCCATTTGCTGCTCTAGCCTAGGGAGATTAGAGTATCGGTCGA | 1.81
12 | TTGCCATGACCTTTGAAGCCCAGAACACTCGCCTAGGGAGATTAGAGTATCGGTCGA | 4.51
13 | AAGAGACTTTGCCCTTTTTTTCTCTCCCCTGCCTAGGGAGATTAGAGTATCGGTCGA | 3.92
14 | GGGGAGGTGGGAAAAGAAATGTAGTGACAGGCCTAGGGAGATTAGAGTATCGGTCGA | -0.392
15 | AACAAAGGTCGGTGGTATGTGTGTGCTTTAGCCTAGGGAGATTAGAGTATCGGTCGA | 2.2
16 | GGACCTGAGGCTTTTGAGTCAATAATGGACGCCTAGGGAGATTAGAGTATCGGTCGA | 1.38
17 | GGAGAGGATGGGGACAAAGGTCAAGAAAGCGCCTAGGGAGATTAGAGTATCGGTCGA | 6.33
18 | CTCCCCTCCTCCAGATGGGCTCATGTAACAGCCTAGGGAGATTAGAGTATCGGTCGA | 2.65
19 | TCCTGCCTTGGAGAAGTGAACTTTGCCCTCGCCTAGGGAGATTAGAGTATCGGTCGA | 10.7
20 | TTACATGCCTTATCTGGTTCAAAGGTCATTGCCTAGGGAGATTAGAGTATCGGTCGA | 8.2
21 | GTTCTATGGGATGACCTTTGAGCAATAGGAGCCTAGGGAGATTAGAGTATCGGTCGA | 6.05
22 | CACCACTAGGAAACTGACCTTTGCTCATGAGCCTAGGGAGATTAGAGTATCGGTCGA | 7.58
23 | TTGCCCTTTGCCCAACCCTCTCCCACTCCCGCCTAGGGAGATTAGAGTATCGGTCGA | 4.93
24 | AGCAAACCTGTCTCTCTGCATTCCTCCTGGGCCTAGGGAGATTAGAGTATCGGTCGA | 0.684
25 | ACTGACCTTTGAGAGTCAACACTGAAATAGGCCTAGGGAGATTAGAGTATCGGTCGA | 2.06
26 | CCCCTCCCCCAAGGCATGGGACCTTTGCCCGCCTAGGGAGATTAGAGTATCGGTCGA | 7.34
27 | GCTTGAGCGAGACAGCGGGTGTTTCTGGGAGCCTAGGGAGATTAGAGTATCGGTCGA | 0.72

Row | Sequence | binding signal [log2 normalized intensity]
28 | CCTGTCTGACAGGATGAATTTATTGCCCTCGCCTAGGGAGATTAGAGTATCGGTCGA | 3.21
29 | GGGTCAGAACCTGCCCATGACCTTTGGACTGCCTAGGGAGATTAGAGTATCGGTCGA | 10.8
30 | CTTTTGAGTTTCTACCATAGACCCTGTTGGGCCTAGGGAGATTAGAGTATCGGTCGA | 0.898
31 | CACGTGCAAAGTACAAAGTACAGAGATGGCGCCTAGGGAGATTAGAGTATCGGTCGA | 3.78
32 | TGAGCCATCCTGAACAAATGTACTGGATATGCCTAGGGAGATTAGAGTATCGGTCGA | -0.391
33 | CCCCCAAGGCATGGGACCTTTGCCCTTCTTGCCTAGGGAGATTAGAGTATCGGTCGA | 6.71
34 | GGACTTCGAATGGTATGCTAGAGTACTTGGGCCTAGGGAGATTAGAGTATCGGTCGA | 1.51
35 | ACCGACCTTTGGTTCCTGAACTCAAACCCCGCCTAGGGAGATTAGAGTATCGGTCGA | 3.35
36 | TCTCGGTCAAACCTTTGACCCTTTATAATCGCCTAGGGAGATTAGAGTATCGGTCGA | 6.91
37 | TGCCCAGCTTGAATCACTCACTGACCTCTTGCCTAGGGAGATTAGAGTATCGGTCGA | 4.46
38 | ACTGTAACCTTTGCCCCCCTGGGCTCAAGCGCCTAGGGAGATTAGAGTATCGGTCGA | 6.27
39 | AAAGTCCAACACAGAAGCCTTTTGTTCTTTGCCTAGGGAGATTAGAGTATCGGTCGA | 2.15
40 | TGATCCATTCTACCCCTGTGGTTGACCTTTGCCTAGGGAGATTAGAGTATCGGTCGA | 8.51
41 | CACATACACCTGCGTGTACTAAGGTCTTAAGCCTAGGGAGATTAGAGTATCGGTCGA | 1.24
42 | TTTAGGCAGTTTTTGATCAAGGAGGACTTTGCCTAGGGAGATTAGAGTATCGGTCGA | 4.55
43 | ATGTGCCCTTTGTACCTGGGGCAAACATCAGCCTAGGGAGATTAGAGTATCGGTCGA | 5.3
44 | CTATGTCAGGCCATTTCACCTTTGCCCTGTGCCTAGGGAGATTAGAGTATCGGTCGA | 7.53
45 | GGGTCCTGGCAGCACCTGAAGAATTTGGACGCCTAGGGAGATTAGAGTATCGGTCGA | 1.76
46 | AGAAGCCACTGCGACCTTTGCCCTCCCTAAGCCTAGGGAGATTAGAGTATCGGTCGA | 8.33
47 | CAATCCTGGAGAAGGAGCACCAATGACCTTGCCTAGGGAGATTAGAGTATCGGTCGA | 4.02
48 | TAGATAAGAGCTGAGGAAGTGCTGACCTTTGCCTAGGGAGATTAGAGTATCGGTCGA | 6.57
49 | CTTGAGTCCAGGAGTGCAAAGCTGCTATGAGCCTAGGGAGATTAGAGTATCGGTCGA | -0.723
50 | CAGGGAGCCCTTATATCCACATGGGTCCAAGCCTAGGGAGATTAGAGTATCGGTCGA | 3.03
51 | AATACTCCAGTCATTGTACAAACACATACCGCCTAGGGAGATTAGAGTATCGGTCGA | -0.533
52 | GCAGAGGGACAACTGAGTTACGTAATGTGTGCCTAGGGAGATTAGAGTATCGGTCGA | 0.932
53 | AAGACCCAAGGCGTATGAAGCTTTGACCCTGCCTAGGGAGATTAGAGTATCGGTCGA | 5.29
54 | CAGCTGTTATCTCTTTTGTGATAGAATGAAGCCTAGGGAGATTAGAGTATCGGTCGA | 1.89
